Test results as given in PubChem BioAssay (NCATS).
Results filed as inconclusive are left out. Calls of active or inactive are those of the source. Calls come from the whole dose curve; as a rule, active = well fitted curve in the direction sought with a large enough effect; inconclusive = small, poorly fitted or top-dose-only effect, or another doubt; inactive = no such curve, though single readings can be large; an effect the other way counts as inactive or inconclusive.

Key:
[1] = Cell Viability - LYMP2-017 (AID 972); note: nearly all actives have a fitted effect of over 55% in size; note: potency is the fitted concentration of half-maximal effect
In short: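 Human lymphoblastoid cells (2500/well) were seeded in complete medium, held 5 hr at 37 C, then exposed to compounds for 24 hr at 37 C. Intracellular ATP was read by CellTiter-Glo luminescence after 30 min at room temperature, with AC50 values from Hill-equation fits.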

[2] = Cell Viability - LYMP2-021 (AID 974);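 note: compound exposure lasts 24 hours at 37 °C; nearly all actives have a fitted effect of over 55% in size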; note: potency is the fitted concentration of half-maximal effect
In short: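 Human lymphoblastoid cells (2500/well) were preincubated 5 hr at 37 C, then exposed to compounds for 24 hr at 37 C in complete medium. Intracellular ATP was read by CellTiter-Glo luminescence; AC50 came from Hill-equation fits of concentration-response data.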

[3] = Cell Viability - LYMP2-023 (AID 975); note: nearly all actives have a fitted effect of over 55% in size; note: potency is the fitted concentration of half-maximal effect
In short: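 Human lymphoblastoid cells (2500/well) were preincubated 5 hr at 37 C, then exposed to compounds for 24 hr at 37 C in complete medium. Cellular ATP was read by CellTiter-Glo luminescence, and AC50 came from Hill-equation fits.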

[4] = Cell Viability - LYMP2-025 (AID 976); note: series mostly up to about 92 µM
In short: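 Human lymphoblastoid LYMP2-025 cells (2500/well) were pre-incubated 5 hr at 37 C, then treated with compounds for 24 hr at 37 C in complete medium. Viability was read as intracellular ATP by CellTiter-Glo luminescence; AC50 from Hill fits.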

[5] = Cell Viability - LYMP2-002 (AID 977); note: series mostly up to about 92 µM
In short: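 Luminescent ATP readout (CellTiter-Glo, 30 min room temperature) after 24 h compound exposure at 37 C of a human lymphoblastoid line, 2500 cells/well. AC50 values derived by standard Hill fitting of qHTS concentration-response data.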

[6] = Cell Viability - LYMP2-006 (AID 978); note: nearly all actives have a fitted effect of over 60% in size; note: potency is the fitted concentration of half-maximal effect
In short: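 Concentration-dependent loss of intracellular ATP in a human lymphoblastoid line after 24 hr treatment at 37 C was measured by CellTiter-Glo luminescence, with AC50 values obtained from standard Hill-equation modelling.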

[7] = Cell Viability - LYMP2-007 (AID 979);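 note: cells exposed to compound for 24 h before reading; nearly all actives have a fitted effect of over 60% in size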; note: potency is the fitted concentration of half-maximal effect
In short: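 Human lymphoblastoid cells (2500/well) were plated in complete medium, incubated 5 hr at 37 C, then exposed to compounds for 24 hr at 37 C. Intracellular ATP was read by CellTiter-Glo luminescence after 30 min at room temperature; AC50 from Hill fits.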

[8] = Cell Viability - LYMP2-008 (AID 980); note: nearly all actives have a fitted effect of over 60% in size
In short: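 Human lymphoblastoid cells (2500/well) were plated, held 5 hr at 37 C, then exposed to compounds for 24 hr at 37 C in complete medium. Intracellular ATP was read by CellTiter-Glo luminescence; AC50 from Hill-fitted concentration-response.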

[9] = Cell Viability - LYMP2-010 (AID 981); note: nearly all actives have a fitted effect of over 55% in size; note: potency is the fitted concentration of half-maximal effect
In short: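 Human lymphoblastoid LYMP2-010 cells (2500/well) were preincubated 5 hr at 37 C, then exposed to compounds for 24 hr at 37 C in complete medium. Intracellular ATP was measured by CellTiter-Glo luminescence after 30 min at room temperature; AC50 from Hill-fitted concentration-response.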

[10] = Cell Viability - LYMP2-012 (AID 982); note: potency is the fitted concentration of half-maximal effect
[11] = Cell Viability - LYMP2-014 (AID 983); note: series mostly up to about 92 µM; nearly all actives have a fitted effect of over 50% in size
In short: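 Human lymphoblastoid cells (2500/well) were pre-incubated 5 hr at 37 C, then exposed to compounds in complete medium for 24 hr at 37 C. Intracellular ATP was read by CellTiter-Glo luminescence after 30 min at room temperature; AC50 from Hill fits.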

[12] = Cell Viability - LYMP2-016 (AID 984); note: nearly all actives have a fitted effect of over 55% in size; note: potency is the fitted concentration of half-maximal effect
In short: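 Acute toxicity in a Coriell human lymphoblastoid line is scored as loss of intracellular ATP over 24 h of treatment in complete medium. CellTiter-Glo signal is fitted across concentrations with the Hill equation to give AC50.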

[13] = Cell Viability - LYMP2-018 (AID 985);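 note: compound exposure lasted 24 hr at 37 °C; nearly all actives have a fitted effect of over 50% in size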; note: potency is the fitted concentration of half-maximal effect
In short: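 Human lymphoblastoid cells (2500/well) were pre-incubated 5 hr at 37 C, then exposed to compounds for 24 hr at 37 C in complete medium. Viability was read as intracellular ATP by CellTiter-Glo luminescence; AC50 values came from Hill-equation fits.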

[14] = Cell Viability - LYMP2-020 (AID 986); note: nearly all actives have a fitted effect of over 55% in size; note: potency is the fitted concentration of half-maximal effect
In short: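 Human lymphoblastoid cells, 2500/well, were pre-incubated 5 hr at 37 C, then exposed to compounds for 24 hr at 37 C in complete medium. Intracellular ATP was read by CellTiter-Glo luminescence, and AC50 was derived by Hill fitting of concentration-response data.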

[15] = Cell Viability - LYMP2-022 (AID 987); note: nearly all actives have a fitted effect of over 55% in size; note: potency is the fitted concentration of half-maximal effect
In short: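 Human lymphoblastoid cells, 2500/well, preincubated 5 hr at 37 C, then exposed to compounds over a concentration range for 24 hr at 37 C in complete medium. Viability read as intracellular ATP by CellTiter-Glo luminescence after 30 min at room temperature; AC50 from Hill fits.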

[16] = Cell Viability - LYMP2-024 (AID 988); note: nearly all actives have a fitted effect of over 60% in size; note: potency is the fitted concentration of half-maximal effect
In short: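 Human lymphoblastoid cells (2500/well) in complete medium were preincubated 5 hr at 37 C, then exposed to compounds for 24 hr at 37 C. Intracellular ATP was read by CellTiter-Glo luminescence; AC50 from Hill-equation fits of concentration-response data.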

[17] = Cell Viability - LYMP2-026 (AID 989); note: nearly all actives have a fitted effect of over 50% in size
In short: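 Human lymphoblastoid cells (2500/well) in complete medium were preincubated 5 hr at 37 C, then exposed to compounds for 24 hr at 37 C. Cellular ATP was read by CellTiter-Glo luminescence; AC50 from Hill-equation fits of concentration-response data.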

[18] = Cell Viability - LYMP1-002 - Assay at 24 hr (AID 993); note: potency is the fitted concentration of half-maximal effect
In short: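 Human lymphoblastoid LYMP1-002 cells, 2500/well in complete medium, were treated with compounds for 24 h at 37 C; intracellular ATP was read by CellTiter-Glo luminescence. AC50 values came from Hill-equation fits of qHTS concentration-response data.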

[19] = Cell Viability - LYMP1-002 - Assay at 40 hr (AID 994); note: nearly all actives have a fitted effect of over 60% in size; note: potency is the fitted concentration of half-maximal effect
In short: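 Human lymphoblastoid cells, 2500/well in complete medium, were preincubated 5 hr at 37 C, then exposed to compounds for 40 hr at 37 C. Intracellular ATP was read by CellTiter-Glo luminescence after 30 min at room temperature; AC50 from Hill-equation fits.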

[20] = molecular target: Alpha-galactosidase A (Homo sapiens) (UniProt P06280); test: Counterscreen for Glucocerebrosidase Inhibitors: qHTS Assay for Human alpha-Galactosidase at pH 4.5 (AID 992)
Chain of Alpha-galactosidase A (Homo sapiens) (P06280 whole entry, looked up): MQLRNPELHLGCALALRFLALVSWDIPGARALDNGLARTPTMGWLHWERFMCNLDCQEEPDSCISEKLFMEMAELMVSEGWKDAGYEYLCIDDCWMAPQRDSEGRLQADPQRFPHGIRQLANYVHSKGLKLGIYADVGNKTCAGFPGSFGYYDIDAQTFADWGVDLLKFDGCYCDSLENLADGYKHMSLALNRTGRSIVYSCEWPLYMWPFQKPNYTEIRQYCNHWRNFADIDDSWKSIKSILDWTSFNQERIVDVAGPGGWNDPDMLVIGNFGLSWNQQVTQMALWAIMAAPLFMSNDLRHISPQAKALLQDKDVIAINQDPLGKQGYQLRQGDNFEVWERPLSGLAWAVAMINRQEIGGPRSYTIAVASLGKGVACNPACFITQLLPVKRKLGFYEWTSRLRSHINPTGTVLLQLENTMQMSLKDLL
In short: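 Concentration-response curves (0.7 nM to 77 uM final) were modeled with the Hill equation to give AC50. Reactions: 2 nM enzyme, 80 uM fluorogenic alpha-galactoside, pH 4.5 citric acid buffer, 20 min, room temperature.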

Measured: Potency

COC(=O)c1ccccc1O
not listed: [20]
inactive: all other assays above

C/C=C/C=C/C(=O)O
not listed: [20]
inactive: all other assays above

C[C@@](Cc1ccc(O)c(O)c1)(NN)C(=O)O
inactive: [20]

CCCCC
not listed: [20]
inactive: all other assays above

OB(O)O
not listed: [20]
inactive: all other assays above

Nc1ccc(N=Nc2ccccc2)c(N)n1
not listed: [20]
inactive: all other assays above

C[C@H](CCC(=O)O)[C@H]1CC[C@H]2[C@@H]3CC[C@@H]4C[C@H](O)CC[C@]4(C)[C@H]3C[C@H](O)[C@]12C
not listed: [10] | [11] | [20]
inactive: all other assays above

Oc1cccc(O)c1O
not listed: [2] | [7] | [9] | [15] | [16] | [20]
inactive: all other assays above

CCOC(C)OCC
not listed: [20]
inactive: all other assays above

Nc1nccs1
not listed: [20]
inactive: all other assays above

Nc1ncnc2c1ncn2[C@H]1CC[C@@H](CO)O1
not listed: [20]
inactive: all other assays above

Cc1cc(C)c(NC(=O)C[C@H](CC(=O)O)c2cccc3ccccc23)c(C(=O)N2CCC3(CCCC3)CC2)c1
inactive: [20]

OCC(O)CO
not listed: [20]
inactive: all other assays above

O.O.O.O.O.O.O.O=S(=O)([O-])[O-].[Co+2]
inactive: [1] | [3] | [4] | [6] | [8] | [12] | [13] | [18] | [19]

CO/N=C(/C(=O)N[C@@H]1C(=O)N2C(C(=O)O)=C(COC(N)=O)CS[C@H]12)c1ccco1
not listed: [20]
inactive: all other assays above

O=c1n(CC2CO2)c(=O)n(CC2CO2)c(=O)n1CC1CO1 (stereo unspecified)
active: [1] 39.8 µM | [2] 31.6 µM | [3] 39.8 µM | [6] 39.8 µM | [7] 39.8 µM | [9] 25.1 µM | [10] 25.1 µM | [12] 31.6 µM | [13] 15.8 µM | [14] 25.1 µM | [15] 31.6 µM | [16] 39.8 µM | [18] 39.8 µM | [19] 7.94 µM
